Source: PubChem BioAssay (National Center for Advancing Translational Sciences (NCATS))
Mito fusion act – blocks mitochondrial division or promotes mitochondrial fusion; actives 0.23% (n = 320,000); Potency, µM (doses to about 46.1 µM), inactives show at the top dose growth rescue (activation), actives largely listed as activators; S. cerevisiae fusion-defective mutant growth rescue, CellTiterGlo 48 h; note: potency is the fitted concentration of half-maximal effect; % of control where 0% means no effect; nearly all actives have a fitted effect of over 45% in size
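Compounds are tested for their ability to restore growth of mitochondrial fusion-defective yeast strains at non-permissive 37C in YPEG medium over 48 hours. Viability is quantified by luciferase luminescence.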
IL2 activator – activators of IL-2 | actives 0.065% (n = 360,000) | IL-2 activation reporter assay, cell-based qHTS; stimulated with anti-CD3/CD4/CD28 beads; in transgenic mouse T cells | activation, % (series mostly up to about 46 µM) | AID 652025; in the data active = activation above about 50%; inconclusive = mostly about 30% to 49%; note: 0% is about no effect
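Unstimulated transgenic mouse T cells, 750 per well, received compound and, after 60 minutes, anti-CD3/anti-CD4 bead plus anti-CD28 stimulation. EGFP and DsRed were quantified after 18 hours.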
TCR activator – activates T cell receptor signaling; 330,000 tested, under 10 active; AID 504894; Potency, µM (series often up to 9.22 µM), for the others: at the top dose activation of IL-2 secretion, most hits filed as activators; primary human leukocytes, anti-CD3, IL-2 HTRF, 48 h; note: % of control where 0% means no effect
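Primary human leukocytes were stimulated with a-CD3 beads plus compounds for 48 hr without co-stimulation; secreted IL-2 was quantified by HTRF using a-IL-2-K (europium cryptate) and a-IL-2-d2, excited at 320nm with acceptor emission read at 665nm.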
p53 reactivation – restores transcriptional activity of mutant p53; AID 504706; actives 0.063% (n = 320,000); Potency, µM (doses to about 92.2 µM), for the others: top-dose activity change, positive = activation, most hits filed as activators; H1299 p53-A138V BP100-luciferase reporter, luminescence, 24 h; note: potency is the fitted concentration of half-maximal effect; % of control where 0% means no effect; nearly all actives have a fitted effect of over 45% in size
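p53-null H1299 cells stably carrying temperature-sensitive p53-A138V and a BP100-luciferase reporter were pinned with compounds (4-point, 1:5 series) and held 24 hrs at 37 deg C. Luminescence was read 10 min after detection reagent.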
BRCA1 expr up – increases BRCA1 expression | MCF7-BRCA1-FFLuc reporter, luminescence, 48 h; response scale: scaled: vehicle 0%, 10 µM genistein 100% | Potency, µM (highest dose often 46.1 µM), for inactives: at the highest dose activation, actives largely listed as activators | actives 1.1% (n = 380,000); note: potency is the fitted concentration of half-maximal effect; nearly all actives have a fitted effect of over 80% in size
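First, MCF7-BRCA1-FFLuc cells (2000/well) attach for 2 h; next, compounds are pin-added and incubated 48 h at 37 °C; finally, luciferase reagent is added and luminescence read after 15 min.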
Starred values were filed as active, the others as inactive; ? = inconclusive; nt = not tested or not shown; ! = not confirmed by another sample; [ ] = remark or other dose. In the library only some 1.3% were active in any assay of this set; here they are far more common. Unless noted, calls come from the whole dose curve; as a rule, active = well fitted curve in the direction sought with a large enough effect; inconclusive = small, poorly fitted or top-dose-only effect, or another doubt; inactive = no such curve, though single readings can be large; an effect the other way counts as inactive or inconclusive.

SMILES	Mito fusion act	IL2 activator	TCR activator	p53 reactivation	BRCA1 expr up
CCOC(=O)C1CCCN(S(=O)(=O)c2ccc3c(c2)CCN3C(=O)CC)C1 (stereo not given)	nt	nt	nt	nt	23%
O=C(COc1ccccc1C(=O)Nc1ccccc1)Nc1cccc([N+](=O)[O-])c1	nt	nt	nt	nt	7%
Cc1nc2ccc(NC(=O)c3cccs3)cc2s1	-5%	-4	-8%	?	6.3µM*
COc1ccc(NC(=O)C2CCN(S(=O)(=O)c3ccc4c(c3)CCCC(=O)N4)CC2)cc1OC	nt	nt	nt	nt	7%
Cc1ccc(NC(=O)CCn2nnc3ccccc32)c(C)c1	6%	4	2%	-3%	?
CCCCc1ccc(-c2nc(N)n[nH]2)cc1	-22%	-2	-14%	?	7.9µM*
O=C(Nc1ccc(Cl)c(Cl)c1)N(Cc1c[nH]c2ccccc12)C1CCCCC1	nt	nt	nt	nt	53%
CCOC(=O)/C(C#N)=C/Nc1ccccc1OC	4%	-3	5%	?	2.2µM*
O=c1cc(-c2ccco2)oc2ccccc12	nt	0	-1%	nt	77%
C(=C\c1ccnc2ccccc12)/c1ccccc1	nt	nt	nt	nt	-41%
O=C(CSc1ccccc1)Nc1ccc(N2CCOCC2)c(F)c1	-11%	2	0%	29%	7.9µM*
CC(=O)Nc1ccc(C=CC=Cc2cccc([N+](=O)[O-])c2)cc1	nt	-7	-3%	nt	5µM*
COc1ccc(CNC(=O)C(C#N)c2nc3ccccc3nc2N2CCN(C)CC2)cc1 (stereo not given)	-2%	0	1%	-2%	-26%
C/C(=N\NC(=O)c1ccoc1C)c1ccccc1	0%	-3	-9%	9%	4µM*
COc1cc(-c2nn3c(-c4cc(-c5ccccc5)n[nH]4)nnc3s2)cc(OC)c1OC	nt	nt	nt	nt	-12%
CCN(C(=O)c1ccc2c(Cl)c3c(nc2c1)CCC3)c1ccc(C)c(C)c1	-15%	-2	-6%	0%	-64%
Cn1nc(-c2ccc(F)cc2)nc2c(=O)n(C)c(=O)nc1-2	nt	nt	nt	nt	-79%
Cc1ccc(C2NNC(=O)C2NC(=O)c2ccccc2)cc1 (stereo not given)	-2%	0	-3%	0%	11µM*
Clc1ccc(OCc2cn3ccccc3n2)c2ncccc12	15%	-1	-16%	0%	3.2µM*
CCCCOc1cccc(C(=O)N(Cc2ccc(C)o2)c2ccccn2)c1	nt	nt	nt	nt	0%
O=C(Nc1nc2ccccc2s1)c1ccc(OCC2CCCO2)cc1 (stereo not given)	?	1	-2%[46.1 µM]	28µM*	-72%
Cc1cc([N+](=O)[O-])ccc1NC(=O)/C=C/c1cccs1	0%	0	-1%[46.1 µM]	?	5.6µM*
O=c1c(-c2ccc(O)cc2)coc2cc(OC3OC(CO)C(O)C(O)C3O)ccc12 (stereo not given)	-1%	-1	-5%	?	6.3µM*
CCCC(c1nnnn1CC1CCCO1)N1CCN(c2nc3ccccc3s2)CC1 (stereo not given)	13%	-2	3%[46.1 µM]	-7%	-13%
O=C(NC(=S)NC1CCCCCC1)c1cncc(Br)c1	7%	0	1%[46.1 µM]	?	11µM*
SMILES	Mito fusion act	IL2 activator	TCR activator	p53 reactivation	BRCA1 expr up
Cc1nn(CCOc2ccccc2)c(=O)n1-c1cccc(F)c1	-1%	-2	2%	5%	58%
C=CCn1c(NCc2ccc(OC)cc2O)nc2ccccc21	-4%	0	2%	7%	13µM*
O=C(Nc1ncc(Cl)cn1)c1cccs1	-1%	0	-4%	13%	13µM*
O=C(NCCc1c[nH]c2ccccc12)c1ccc(F)cc1F	-9%	1	-7%	?	4µM*
O=C1CC(c2cc(F)ccc2F)c2cc3c(cc2N1)CCC3 (stereo not given)	7.1µM*	-2	-4%	1%	0%
CCc1ccc(Nc2cc(C)nc3ncnn23)cc1	-3%	0	nt	2%	-16%
c1ccc(CSc2nccc(-c3ccco3)n2)cc1	nt	0	2%	nt	77%
Nc1ccc2oc(-c3ccccc3Cl)cc(=O)c2c1O	9%	0	0%	?	7.1µM*
CC1=Nn2c(nc3sc4c(c3c2=O)CCCC4)SC1	29%	0	-2%[46.1 µM]	18%	7.1µM*
CCc1nnc(NC(=O)CSc2ccc(-c3ccc(C)cc3)nn2)s1	-2%	0	6%	-2%	11µM*
COc1ccc(OC)c2sc(NC(=O)c3ccc(S(=O)(=O)N4CCCC4)cc3)nc12	nt	nt	nt	nt	41%
Cc1occc1-c1nnc(SCC(=O)Nc2nc(C(C)(C)C)cs2)o1	2%	-2	nt	25%	36%
C/C(=N\NC(=O)c1ccccc1)c1ccc(N2CCCCC2)cc1	2%	-2	-4%[46.1 µM]	30%	11µM*
CCC(=O)NCCc1c[nH]c2ccccc12	-1%	-1	-2%	nt	1%
C=CCN1C(=O)/C(=C2/Sc3ccc(OC)cc3N2CC)SC1=S	0%	189*	nt	6%	-6%
Cn1ccnc1SCC(=O)NC1CCCC1	-5%	-5	3%	3%	-26%
Nc1c(C(=O)O)cnc2c(-c3ccc(Cl)cc3)cnn12	8%	0	-15%	?	-46%
CSc1ccc(/C=N/n2c(C)cc(C)cc2=O)cc1	-2%	-1	-1%	29%	10µM*
CC(C)Oc1ccc(C(=O)NC2CCCCC2)cc1	1%	-2	4%	25%	4.5µM*
Clc1ccccc1CONc1ncnc2nonc12	5%	-1	-1%	28%	10µM*
COc1cccc(NC(=O)/C=C/c2ccccc2[N+](=O)[O-])c1	19%	3	-2%[46.1 µM]	?	3.2µM*
COc1cc(O)c2c(=O)c(-c3ccc(O[C@@H]4O[C@H](CO)[C@@H](O)[C@H](O)[C@H]4O)cc3)coc2c1	12%	9	2%	25%	2µM*
CCOC(=O)c1nnn2c1nc(N1CCOCC1)c1ccccc12	-2%	-1	-1%	-5%	-22%
COc1ccc(CC(=O)c2ccc(O)cc2O)cc1	5%	0	2%	18%	?
Cc1nc2ccc(NC(=O)c3ccco3)cc2s1	-5%	-3	-1%	9%	?
SMILES	Mito fusion act	IL2 activator	TCR activator	p53 reactivation	BRCA1 expr up
Cc1ccc2cc(NC(=O)Cc3ccccc3)ccc2n1	-17%	0	-2%	13%	4.5µM*
O=C(Cc1ccc2ccccc2c1)NO	nt	nt	nt	nt	0%
CC(C)c1ccc(C2C3=C(CC(c4ccco4)CC3=O)Nc3nc(C(F)(F)F)nn32)cc1 (stereo not given)	nt	nt	nt	nt	-15%
CCN(CC)S(=O)(=O)c1cccc(N=Nc2sc(N)nc2C)c1	16%	4	6%	-3%	-28%
Clc1ccccc1CN1CCN(/N=C/C=C\c2ccco2)CC1	-4%	1	1%	5%	?
CCCCN(CCCC)CC(O)c1cc(Cl)cc2c1-c1ccc(Cl)cc1C2=Cc1ccc(Cl)cc1 (stereo not given)	nt	nt	nt	nt	-30%
CC(=O)c1ccc(NC(=O)Nc2cccc(Cl)c2)cc1	-1%	-2	-56%	?	7.1µM*
